PubChem BioAssay AID686971 (National Center for Advancing Translational Sciences (NCATS), 2013)
The campaign covered roughly 360,000 compounds. About 7,500 (2.1%) were called active. Another 8% or so got no clear call; they are omitted. This is one part of a sample in which actives are shown more often than they occur. Values without a mark were called inactive. The call rests on the fitted dose curve; in most records, active means well fitted cell-killing curve with a large enough effect; inconclusive means small, poorly fitted or top-dose-only effect, or effect the other way, or another doubt; inactive means no such curve, though single readings can be large or run the other way.

Experiment: qHTS for induction of synthetic lethality in tumor cells producing 2HG: qHTS for the HT-1080-IDH1KD cell line;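 on activity, negative = toxicity: 0% = DMSO wells and -100% = cell-free medium wells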
Details: HT-1080 IDH1 knockdown viability, ATP luminescence, 48 h; series mostly up to 46.1 µM; activity, negative = toxicity: at the top concentration
Method in brief: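 HT-1080-IDH1KD cells (IDH1 knocked down), 750/well in RPMI with 5% FBS, treated with compound 48 h at 37 degrees C. Viability by CellTiter-Glo luminescence, normalised to DMSO and no-cell wells; concentration-response curves classed.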
Potency means the concentration at half of the fitted maximal effect.

Row | SMILES | activity, negative = toxicity | Potency
1 | S=C(Nc1ccc(Br)cc1Cl)NC1CCN(Cc2ccccc2)CC1 |  | 20.6 µM (active)
2 | COc1cccc(NC(=O)c2nn(C34CC5CC(CC(C5)C3)C4)cc2[N+](=O)[O-])c1 | -1.16% | 
3 | NC(=O)N1CCCC1C(=O)Nc1ccc(Cl)c(Cl)c1 (stereo not given) | 5.56% | 
4 | CC1(C(=O)NCc2ccc(F)c(F)c2)Cc2c(-c3ccc4c(c3)OCO4)ccnc2O1 (stereo not given) |  | 4.61 µM (active)
5 | Cc1nc(/N=C(\N)NC(=O)NC2CCCCC2)nc2ccccc12 |  | 14.6 µM (active)
6 | COc1cccc(/C=C2\C=C(c3ccc(C)cc3)OC2=O)c1OC(C)=O | -10.6% | 
7 | c1ccc(Cn2nnc3c(N4CCCCC4)ncnc32)cc1 | -5.29% | 
8 | C=CCOc1ccccc1/C=N/NC(=O)Cc1ccccc1 | 5.83% | 
9 | COc1cccc2c1C(=O)c1c(O)c3c(c(O)c1C2=O)CC(O)(C(C)=NNC(=O)c1ccc(Cl)c(Cl)c1)CC3OC1CC(N)C(O)C(C)O1 (stereo not given) |  | 1.16 µM (active)
10 | O=C(c1ccccc1)N1CCN(c2cc(-c3ccccc3)nc3cc(-c4cccc(Cl)c4)nn23)CC1 | 8.08% | 
11 | Cc1cc2nc(-c3ccco3)c(Cc3cccc(F)c3)n2c(C)c1Br |  | 20.6 µM (active)
12 | CCCCc1ccc(S(=O)(=O)NC(=O)C2(C)CCN2C(=O)c2c(C)noc2C)cc1 (stereo not given) | 15.3% | 
13 | O=C(NN=Cc1ccc2c(c1)CCC2)c1ccccc1O | 5.14% | 
14 | O=C(Nc1ccc(Cl)cc1)c1csc([C@H]2C[C@H](O)[C@@H](CO)O2)n1 | -8.66% | 
15 | Cc1cc(C)nc(SCC(=O)N(C)C)n1 | 25.2% | 
16 | C[C@H]1Cn2cnc(C(=O)N[C@@H](Cc3c[nH]c4ccccc34)C(=O)OC(C)(C)C)c2C(=O)N1 | 12.4% | 
17 | CCOc1ccc(Cl)cc1-c1cc(C(=O)NCc2cccs2)[nH]n1 | 0.448% | 
18 | CC(C)(C)C(=O)c1c(N)[nH]c(C(=O)c2ccccc2)c1-c1ccc(F)cc1 | 8.65% | 
19 | CC1CN(C(=O)CCC(=O)NC2CCN(Cc3ccccc3)CC2)c2ccccc2O1 (stereo not given) | -0.348% | 
20 | Cc1cc(=O)oc2cc(OCCC[n+]3ccccc3)ccc12 | 7.77% | 
21 | Cc1ccc2nc(-c3ccccn3)cc(C(=O)Nc3ccc4c(c3)OCO4)c2c1 | 21.7% | 
22 | CC(C)(C)CC(=O)Nc1nc(C(N)Cc2ccc(C(F)(F)F)cc2)cs1 (stereo not given) |  | 18.4 µM (active)
23 | COc1ccccc1-c1cc2nc(NCc3cccc(Cl)c3)ccn2n1 | -18.2% | 
24 | Cc1cc2c3ccccc3[nH]c(=O)n2n1 | 7.95% | 
25 | Cc1ccc(OCC(=O)Nn2cnc3ccccc32)cc1 | -17.9% | 

Row | SMILES | activity, negative = toxicity | Potency
26 | CSCCC(C(=O)NC(C)(C)C)n1c(-c2ccccc2)nc2ccccc21 (stereo not given) | 1.83% | 
27 | COC(=O)c1ccc2c(c1)S(=O)(=O)NC2C (stereo not given) | 7.29% | 
28 | O=C(/C=C/NNC(=O)c1cccc(Br)c1)c1ccccc1 | -10.2% | 
29 | CCS(=O)(=O)Nc1ccc(C2=NN(C(C)=O)C(c3cccs3)C2)cc1 (stereo not given) |  | 16.4 µM (active)
30 | OC[C@@H]1CN(Cc2ccc3c(c2)OCO3)C[C@H](n2cnc3c(NCc4ccco4)ncnc32)O1 | 4.42% | 
31 | Cc1cccc(NC(=O)C(C)SCc2ccccc2)c1 (stereo not given) | -0.037% | 
32 | COc1ccc(-c2nc(N)ncc2-c2ccc(Cl)cc2)c(O)c1 | -6.82% | 
33 | COc1ccc(COC[C@H](CC(C)C)N2CCN(C(=O)c3cccc(C(F)(F)F)c3)CCC2=O)cc1 | -17.8% | 
34 | CC1(C(=O)Nc2cccnc2)Cc2c(-c3ccccc3)ccnc2O1 (stereo not given) | -0.19% | 
35 | O=[N+]([O-])c1ccccc1S(=O)(=O)Nc1cccc2cccnc12 |  | 11.6 µM (active)
36 | CCCS(=O)(=O)NC(=O)C1(C)CCCN(C(=O)c2cccs2)C1 (stereo not given) | 18.4% | 
37 | Cc1ccc(Cc2c(-c3ccc(C)cc3)nc3c4ccccc4ccn23)cc1 | 3.09% | 
38 | O=C(Nc1cc(F)ccc1F)c1ccc2c(=O)n3c(nc2c1)CCC3 | 12.3% | 
39 | O=C(C1CCCO1)N1CCN(C(=O)C23CC4CC(CC(C4)C2)C3)CC1 (stereo not given) | 14.9% | 
40 | Clc1ccccc1Nc1nc(NCc2cccs2)nc2ccsc12 | 1.77% | 
41 | Oc1ccc(Br)cc1/C=N/Nc1ccccn1 |  | 6.51 µM (active)
42 | CC(C)CNC(=O)C1(C)CCCN1C(=O)CSc1ccccc1 (stereo not given) | 0.548% | 
43 | C[C@H]1NS(=O)(=O)c2cc(Cl)ccc2O[C@@H]1c1ccccc1 | 3.06% | 
44 | O=C(Cc1ccc(-c2ccccc2)cc1)NC(c1ccccc1)c1ccccc1 | -29.4% | 
45 | COC(=O)C1C(=O)c2c([nH]c(C(=O)OCCSC)c2C)CC1C (stereo not given) | 4.86% | 
46 | O=C(c1snnc1-c1ccccc1)N1CCOCC1 | 13.4% | 
47 | Cc1ccccc1-c1ccc2c(c1)O[C@@H](CN(C)Cc1ccc(C(=O)O)cc1)[C@@H](C)CN([C@H](C)CO)S2(=O)=O | -7.84% | 
48 | COc1ccc(OC)c(Cc2nnc(CCC(=O)NC3CCCC3)o2)c1 | 11.3% | 
49 | CN(C)CCN1CCN(c2cc(-c3cccc(Cl)c3)nc3ccnn23)CC1 | -16.7% | 
50 | CCc1nnc(NC(=O)c2ccco2)s1 | 0.444% | 
